Inconclusive results are not listed. Calls of active or inactive are those of the source. Unless noted, calls follow the shape of the dose curve; as a rule, active = well fitted curve in either direction with a large enough effect (not every such curve was filed as active); inconclusive = small, poorly fitted or top-dose-only effect, or another doubt; inactive = flat fitted curve, though single readings scatter.
Experiments:
[1] = molecular target: Lysosomal acid glucosylceramidase (Homo sapiens) (UniProt P04062); assay: Glucocerebrosidase-p2 (AID 348; in the data active = potency below about 10 µM; also: potency is read from the fitted curve at half-maximal effect); conditions: purified GBA, blue fluorogenic substrate, 40 min
Sequence of Lysosomal acid glucosylceramidase (Homo sapiens) (P04062 whole entry, looked up): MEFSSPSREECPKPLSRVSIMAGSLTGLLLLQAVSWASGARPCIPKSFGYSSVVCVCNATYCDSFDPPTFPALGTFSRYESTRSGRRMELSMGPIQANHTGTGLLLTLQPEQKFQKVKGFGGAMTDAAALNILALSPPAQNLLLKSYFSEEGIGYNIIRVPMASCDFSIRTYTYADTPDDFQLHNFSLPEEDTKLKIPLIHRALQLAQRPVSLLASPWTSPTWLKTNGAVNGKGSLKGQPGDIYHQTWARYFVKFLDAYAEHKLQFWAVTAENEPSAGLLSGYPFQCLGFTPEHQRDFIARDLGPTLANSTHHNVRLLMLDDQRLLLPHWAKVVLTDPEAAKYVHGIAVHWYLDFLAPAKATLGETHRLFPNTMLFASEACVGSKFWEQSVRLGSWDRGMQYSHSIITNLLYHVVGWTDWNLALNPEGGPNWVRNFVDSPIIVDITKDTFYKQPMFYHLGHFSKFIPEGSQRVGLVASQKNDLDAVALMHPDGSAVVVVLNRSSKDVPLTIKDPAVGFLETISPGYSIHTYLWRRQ
Procedure, shortened: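 Compounds titrated from 0.6 nM upwards against 0.2 nM enzyme in pH 5.9 citric acid/KH2PO4, taurocholate, tween-20; blue fluorogenic substrate 80 uM, 40 min room temperature, stopped and read Ex 365/Em 440 for AC50.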

[2] = AP1 Signaling Pathway (AID 357); conditions: ME-180 AP-1-bla reporter, EGF-induced, beta-lactamase ratio, 5 h; at 7.69 µM (top of the series) unless noted;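 also: ME-180 reporter cells stimulated with EGF at its EC50 level; % is scaled to controls: 0 for no effect and ±100 for the full control effect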
Procedure, shortened: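 First, ME-180 AP-1-bla cells were cultured overnight at 37 °C in low-serum Opti-MEM. Next, titrated compounds with EC50 EGF were incubated 5 hours. Finally, CCF4 was added for 2.5 hours and the 460/530 nm ratio recorded.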

[3] = molecular target: Cytochrome P450 1A2 (Homo sapiens) (UniProt P05177); assay: p450-cyp1a2 (AID 410; calls by dose curve;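 also: -100% = full effect of reference inhibitor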); conditions: recombinant CYP1A2, luciferin-ME demethylation, luminescence; series mostly up to 11.4 µM
Sequence of Cytochrome P450 1A2 (Homo sapiens) (P05177 whole entry, looked up): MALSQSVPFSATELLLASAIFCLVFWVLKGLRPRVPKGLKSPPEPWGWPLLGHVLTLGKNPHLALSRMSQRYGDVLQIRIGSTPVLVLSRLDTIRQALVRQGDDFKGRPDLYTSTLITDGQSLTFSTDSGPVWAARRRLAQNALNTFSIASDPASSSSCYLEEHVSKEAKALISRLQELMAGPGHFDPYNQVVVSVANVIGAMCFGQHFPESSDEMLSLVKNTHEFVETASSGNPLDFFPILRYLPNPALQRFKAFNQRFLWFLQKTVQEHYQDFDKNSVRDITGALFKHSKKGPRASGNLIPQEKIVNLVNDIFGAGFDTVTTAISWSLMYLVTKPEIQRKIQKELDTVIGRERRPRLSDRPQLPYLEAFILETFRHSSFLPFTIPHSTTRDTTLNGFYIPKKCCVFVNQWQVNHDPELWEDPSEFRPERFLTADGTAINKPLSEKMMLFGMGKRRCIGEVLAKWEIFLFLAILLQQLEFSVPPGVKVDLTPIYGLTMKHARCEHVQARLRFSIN
Procedure, shortened: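 Luminescent readout of luciferin formed from Luciferin-ME by human CYP1A2; data normalized against complete inhibition by 57 uM furafylline. Enzyme 20nM, substrate 100uM at Km, 100mM KPO4 buffer, 60 min reaction at room temperature.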

[4] = Stat Signaling Pathway (AID 446); conditions: ME-180 SIE beta-lactamase reporter, IL-6 stimulated, 5 h; at 7.69 µM (top of the series) unless noted;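 also: ME-180 cervical cancer cells given 40 pM IL-6 alongside compound; SIE-controlled beta-lactamase reporter measured as 460/530 nm FRET emission ratio; % is scaled to controls: 0 for no effect and ±100 for the full control effect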
Procedure, shortened: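 ME-180 cells carrying a SIE-driven beta-lactamase reporter are stimulated with 40 pM IL-6 for 5 h at 37C in the presence of compound. The 460/530 nm FRET substrate ratio is read after 2.5 h at RT. Data are normalised to 300 pM IL-6 and to 125 nM JAK inhibitor controls.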

[5] = molecular target: Glucocorticoid receptor (Homo sapiens) (UniProt P04150); assay: GR-GFP Redistribution (AID 450;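 active = compounds whose dose series gives a full or clear partial fitted curve of increased nuclear translocation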; also: potency is read from the fitted curve at half-maximal effect); conditions: U2OS GR-GFP nuclear translocation, laser cytometry, 2 h
Sequence of Glucocorticoid receptor (Homo sapiens) (P04150 whole entry, looked up, the tested form may be a part): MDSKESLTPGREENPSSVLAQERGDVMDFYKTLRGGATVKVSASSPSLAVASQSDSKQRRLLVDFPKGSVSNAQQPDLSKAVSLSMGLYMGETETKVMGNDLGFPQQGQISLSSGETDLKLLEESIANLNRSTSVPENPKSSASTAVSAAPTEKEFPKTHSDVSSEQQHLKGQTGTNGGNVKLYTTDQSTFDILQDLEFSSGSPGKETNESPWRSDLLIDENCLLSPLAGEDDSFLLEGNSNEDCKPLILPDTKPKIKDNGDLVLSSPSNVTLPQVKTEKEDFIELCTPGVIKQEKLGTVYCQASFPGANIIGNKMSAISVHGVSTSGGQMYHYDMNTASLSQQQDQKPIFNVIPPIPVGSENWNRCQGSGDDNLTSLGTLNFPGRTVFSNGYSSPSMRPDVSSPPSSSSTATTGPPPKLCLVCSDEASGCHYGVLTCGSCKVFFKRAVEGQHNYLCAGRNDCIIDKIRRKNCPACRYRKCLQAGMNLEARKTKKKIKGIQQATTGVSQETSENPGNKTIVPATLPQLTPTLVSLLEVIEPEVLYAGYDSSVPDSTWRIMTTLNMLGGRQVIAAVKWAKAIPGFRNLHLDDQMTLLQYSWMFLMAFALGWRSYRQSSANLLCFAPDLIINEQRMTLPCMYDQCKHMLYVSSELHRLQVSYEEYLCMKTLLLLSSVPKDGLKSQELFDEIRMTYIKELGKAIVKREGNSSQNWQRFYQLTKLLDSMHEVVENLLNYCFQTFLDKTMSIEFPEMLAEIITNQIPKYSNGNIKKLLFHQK

[6] = molecular target: Glucocorticoid receptor (Homo sapiens) (UniProt P04150); assay: GR-EFC Redistribution (AID 451; calls by dose curve; also: potency is read from the fitted curve at half-maximal effect); conditions: CHO-K1 GR-EFC translocation, beta-gal luminescence, 2 h
Procedure, shortened: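 CHO-K1 cells stably expressing nuclear-localized β-gal enzyme acceptor and GR fused C-terminally to the enzyme donor fragment; ligand-driven nuclear translocation restores β-gal by complementation. Compounds titrated up to 46 uM final, 2 h at 37 °C; luminescence read.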

[7] = molecular target: Mitogen-activated protein kinase 10 (Mus musculus) (UniProt Q61831); assay: JNK3 AlphaScreen Assay (AID 530); conditions: JNK3 lysate, c-Jun phosphorylation; series mostly up to 57.1 µM;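 also: kinase came from lysate of stimulated human HepG2 cells; signal reports phosphorylation of biotinylated GST-cJun 1-79 at Ser73 with 10 µM ATP; % is scaled to controls: 0 for no effect and ±100 for the full control effect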
Procedure, shortened: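 Inhibitors reduce antibody binding to phosphorylated biotin-cJun, lowering AlphaScreen luminescence. Lysates from HepG2 cells pre-activated by IL-1beta plus TNF-alpha supplied JNK3; compounds were titrated.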

[8] = molecular target: 3',5'-cyclic-AMP phosphodiesterase 4B (Homo sapiens) (UniProt Q07343); assay: qHTS Assay for Inhibitors of PDE-IV (AID 607; active = well fitted activation curve with a large enough effect in the main read-out, with a control signal flat, not every such curve was filed as active; also: % of control where 0% means no effect); conditions: HEK293 ACTOne CNG channel cells, membrane potential fluorescence; series mostly up to 22.9 µM
Sequence of 3',5'-cyclic-AMP phosphodiesterase 4B (Homo sapiens) (Q07343 whole entry, looked up): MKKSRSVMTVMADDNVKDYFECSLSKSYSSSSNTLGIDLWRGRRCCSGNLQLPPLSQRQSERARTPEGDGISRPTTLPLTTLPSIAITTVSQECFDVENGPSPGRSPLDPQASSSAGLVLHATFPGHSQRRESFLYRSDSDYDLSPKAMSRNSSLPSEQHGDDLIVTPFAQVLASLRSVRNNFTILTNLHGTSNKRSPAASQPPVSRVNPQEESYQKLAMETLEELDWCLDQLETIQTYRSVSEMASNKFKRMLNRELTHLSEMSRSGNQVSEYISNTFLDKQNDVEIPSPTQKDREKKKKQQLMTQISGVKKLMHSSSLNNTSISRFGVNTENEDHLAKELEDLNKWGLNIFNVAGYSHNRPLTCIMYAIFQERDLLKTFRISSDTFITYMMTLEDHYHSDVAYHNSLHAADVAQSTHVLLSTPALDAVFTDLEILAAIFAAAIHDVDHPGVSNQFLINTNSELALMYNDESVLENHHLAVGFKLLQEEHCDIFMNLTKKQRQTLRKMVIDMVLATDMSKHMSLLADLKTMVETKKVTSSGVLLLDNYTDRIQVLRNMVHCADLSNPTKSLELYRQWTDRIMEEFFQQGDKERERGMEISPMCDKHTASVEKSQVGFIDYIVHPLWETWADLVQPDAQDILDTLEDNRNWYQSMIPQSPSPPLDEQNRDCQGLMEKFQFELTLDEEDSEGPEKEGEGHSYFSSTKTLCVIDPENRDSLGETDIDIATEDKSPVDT
Procedure, shortened: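 HEK293 ACTOne cells with CNG channel (1000/well), endogenous PDE4; membrane potential dye, compounds up to 22.9 uM final. Fluorescence Ex 535/Em 590; RO 20-1724 (100 uM final) as reference.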

[9] = molecular target: Cytochrome P450 2D6 (Homo sapiens) (UniProt P10635); assay: qHTS Assay for Inhibitors and Substrates of Cytochrome P450 2D6 (AID 891; active = well fitted inhibition curve with a large enough effect; also: potency is read from the fitted curve at half-maximal effect; nearly all actives have a fitted effect of over 60% in size); conditions: recombinant CYP2D6, luciferin-ME EGE luminescence; series mostly up to 11.4 µM
Sequence of Cytochrome P450 2D6 (Homo sapiens) (P10635 whole entry, looked up): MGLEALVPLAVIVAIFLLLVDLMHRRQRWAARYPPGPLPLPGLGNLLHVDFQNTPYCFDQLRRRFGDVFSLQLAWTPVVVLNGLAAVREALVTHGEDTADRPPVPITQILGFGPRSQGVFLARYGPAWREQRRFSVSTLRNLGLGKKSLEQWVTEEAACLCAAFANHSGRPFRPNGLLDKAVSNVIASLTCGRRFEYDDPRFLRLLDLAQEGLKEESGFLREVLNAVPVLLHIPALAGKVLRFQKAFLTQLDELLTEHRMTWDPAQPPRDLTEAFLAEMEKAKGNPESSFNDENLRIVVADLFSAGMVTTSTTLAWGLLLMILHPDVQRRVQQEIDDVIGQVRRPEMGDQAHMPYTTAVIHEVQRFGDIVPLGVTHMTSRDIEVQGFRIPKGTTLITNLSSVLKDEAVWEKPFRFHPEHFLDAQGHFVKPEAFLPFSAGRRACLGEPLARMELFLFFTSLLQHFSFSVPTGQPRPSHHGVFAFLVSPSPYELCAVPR
Procedure, shortened: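 Human CYP2D6 (5 nM) with 30 uM Luciferin-ME EGE (at Km) in 100 mM KPO4, compound preincubated 10 min, then NADPH regeneration system for 60 min at room temperature. Luciferin read by luminescence; normalized to 1.43 uM quinidine.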

CC1(C)N=C(N)N=C(N)N1c1cccc(C(=O)Nc2ccc(S(=O)(=O)F)cc2)c1
active: Potency [9] 2 µM
inactive: Potency [1] > 11.4 µM | activity change, negative = inhibition [2] -0.165% | Potency [3] | activity, negative = inhibition [4] 9.13% | Potency [5] > 46 µM | Potency [6] > 9.22 µM | activity change, negative = inhibition [7] 7.01% [at 11.4 µM] | outcome [8]

From PubChem BioAssay (NCATS)
